Records with an inconclusive call do not appear. Activity calls are given as the source filed them. How the source made its calls: active means hit-call score of the fitted dose curve at least 0.9, where 1 is the maximum; inconclusive means response in the unintended direction; inactive means score below 0.9.
Test: TOX21_p53_BLA_p2_viability: Viability Assessment in the Tox21 HCT-116 p53 Agonism Beta-lactamase Assay, Phase 2 (AID 2283591);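 further: compound exposure lasted 16 h at 37 °C; actives lower the ATP signal meaning cytotoxicity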
Text: TOX21_p53_BLA_p2 is a cell-based, single-readout assay that uses HCT116, a human intestinal cell line, […] in a 1536-well plate.TOX21_p53_BLA_p2_viability is an assay readout measuring cellular ATP content and detected with CellTiter-Glo Luciferase-coupled ATP quantitation.TOX21_p53_BLA_p2_viability used a type of viability reporter where loss-of-signal activity can be used to understand changes in the cell viability. Furthermore, this assay endpoint can be referred to as a secondary readout, because this assay has produced multiple assay endpoints where this one serves a viability function. To generalize the intended target to other relatable targets, this assay endpoint is annotated to the cell cycle intended target family, where the subfamily is cytotoxicity.
Thawing Method: Place 14 mL of pre-warmed thaw medium into a 15 mL of conical tub. Remove the vial of cells to be thawed from liquid nitrogen and thaw rapidly by placing at 37C in a water bath with gentle agitation for 1-2 minutes. Decontaminate the vial by wiping with 70% ethanol before opening in a biological safety cabinet. Transfer the vial contents drop-wise into 14 mL of thaw medium in a sterile 15-mL conical tub. Centrifuge cells at 900 rpm for 4 minutes and resuspend in thaw medium. Transfer contents to the T75 tissue culture flask containing Thaw Medium and place flask in a humidified 37C/5% CO2 incubator. Switch to growth medium at first passage.Propagation Method: Aspirate medium, rinse once in DPBS, add 0.25% Trypsin/EDTA and swirl to coat the cell evenly. Add an equal volume of Growth Medium to inactivate Trypsin after 2-3 minutes incubation at 37C. Centrifuge cells at 900 rpm for 4 minutes and resuspend in growth medium. Cell should be passage or fed at least twice a week.Assay Protocol: Harvest cells from culture in growth medium and resuspend in assay medium. 2.2 Dispense 4000 cells/5 uL/well into 1536-well black/clear bottom plates using a Multidrop dispenser. After the cells were incubated at 37C for 5 hours, 23 nL of compounds dissolved in DMSO were transferred to the assay plate by a PinTool resulting in a 217-fold dilution. Incubate the plates for 16 hours at 37C, 5% CO2. Add 1 uL of 6X LiveBLAzer FRET B/G (CCF4-AM) Substrate Mixture to each well using a BioRAPTR dispenser and incubate the plates at room temperature for 2 hours. Measure fluorescence intensity at 460 and 530 nm emission and 405 nm excitation by an Envision detector. Data is expressed as the ratio of 460nm/530nm emissions. Add 4 uL of Cell-titer Glo to each well using BioRAPTR and incubate the plates at room temperature for […]. For cell viability readout that measures cytotoxicity, 4 ul/well of CellTiter-Glo reagent was added into the assay plates using a Flying Reagent Dispenser. After 30 min incubation at room temperature, the luminescence intensity in the plates was measured using a ViewLux plate reader.
For O=c1oc2ccccc2c(O)c1Cc1c(O)c2ccccc2oc1=O, the AC50 was 8.02 µM (active). For CN(C)c1ccc(N)cc1, the outcome was “inactive”. For Clc1ccc(-c2ccc(Cl)c(Cl)c2Cl)c(Cl)c1Cl, the outcome was “inactive”. For Clc1ccc(C2(Cn3cncn3)OCCO2)c(Cl)c1, the outcome was “inactive”. For CC[C@@H](CO)NC(=O)[C@@H]1C=C2c3cccc4[nH]cc(c34)C[C@H]2N(C)C1, the outcome was “inactive”. In the case of Brc1ccc(Oc2ccc(Br)cc2Br)c(Br)c1, the outcome is reported as “inactive”. For CCCCCCCCCCCCN=C(N)N, the outcome was “inactive”. With CCCCCCCCCCCOC(=O)c1ccccc1C(=O)OCCCCCCCCCCC the outcome was “inactive”. In the case of ClC(Cl)(Cl)Br, the outcome is reported as “inactive”. In the case of C[C@]12CC[C@H](O)C[C@H]1CC[C@@H]1[C@@H]2CC[C@]2(C)[C@@H](c3ccc(=O)oc3)C[C@H]3O[C@]132, the AC50 is reported as 0.859 µM (active). With CN[C@H]1C[C@@H](N)[C@H](O)[C@@H](O[C@@H]2O[C@H](CO)[C@H](O)[C@@H]3OC4(O[C@H]23)O[C@H](C(N)CO)[C@H](O)[C@H](O)C4O)[C@@H]1O (stereo not given in full) the outcome was “inactive”. In the case of CN1C(=O)NC(=O)C(C)(C2=CCCCC2)C1=O (stereo not given), the outcome is reported as “inactive”. In the case of CN(C)CCC#N, the outcome is reported as “inactive”. In the case of CCOC(=O)NC(C)(C)Cc1ccc(Cl)cc1, the outcome is reported as “inactive”. In the case of FC(F)OC(F)(F)C(F)Cl (stereo not given), the outcome is reported as “inactive”. With CCCCCCCCCCCCCCCCCCn1cc[n+](C)c1 the outcome was “inactive”. In the case of c1ccc2c(c1)CCNC2, the outcome is reported as “inactive”. For CCCC(C)(COC(N)=O)COC(=O)NC(C)C (stereo not given), the outcome was “inactive”. In the case of CC(=O)CCC(C)=O, the outcome is reported as “inactive”. For COC1=CC(=O)O[C@@H](/C=C/c2ccc3c(c2)OCO3)C1, the outcome was “inactive”. In the case of NNC(=O)c1ccccc1, the outcome is reported as “inactive”. With O=c1oc2ccccc2c(O)c1C1CCCc2ccccc21 (stereo not given) the outcome was “inactive”. With Oc1cccc[c]1[Hg][Cl] the AC50 was 4.03 µM (active). In the case of CCOP(=O)(OCC)SCCSCC (tested in a mixture with another compound), the outcome is reported as “inactive”. In the case of CN(C)CCc1c[nH]c2cccc(OP(=O)(O)O)c12, the outcome is reported as “inactive”. With CC(=O)OCC(=O)[C@H]1CC[C@H]2[C@@H]3CC[C@H]4C[C@H](O)CC[C@]4(C)[C@H]3C(=O)C[C@]12C the outcome was “inactive”. In the case of CC(C)(O)C(Cl)(Cl)Cl, the outcome is reported as “inactive”. With c1ccc(C2CC2)c(OCC2=NCCN2)c1 the outcome was “inactive”. With CCOP(=O)(OCC)OCC the outcome was “inactive”. For CCBr, the outcome was “inactive”. For COP(=S)(OC)Oc1ccc([N+](=O)[O-])cc1Cl, the outcome was “inactive”. In the case of O=C(O)c1cc(Cl)ccc1Cl, the outcome is reported as “inactive”. With C=CCc1ccc(OC(=O)Cc2ccccc2)c(OC)c1 the outcome was “inactive”. For S=C=NCCc1ccccc1, the outcome was “inactive”. For c1ccc2c(c1)CCCC2, the outcome was “inactive”. In the case of CCOP(=S)(OCC)Oc1cc(Cl)c(Br)cc1Cl, the outcome is reported as “inactive”. In the case of Oc1ccc2c3c1O[C@H]1[C@@H](O)CC[C@@]4(O)[C@@H](C2)N(CC2CCC2)CC[C@]314, the outcome is reported as “inactive”. In the case of Oc1ccc2[nH]cc(CCCCN3CC=C(c4ccccc4)CC3)c2c1, the outcome is reported as “inactive”. For CC(=O)OC1(c2ccccc2)CCN(CCc2ccccc2)CC1, the outcome was “inactive”. With OCC(Br)CBr (stereo not given) the outcome was “inactive”.

Source: PubChem BioAssay (EPA / NIEHS)
